Out of some 360,000 compounds screened, about 1,700 (0.47%) were called active. Entries that show only a call come without a potency. Not shown: some 2% with an inconclusive outcome. Calls follow the shape of the dose curve; as a rule, active = well fitted inhibition curve with a large enough effect; inconclusive = small, poorly fitted or top-dose-only effect; inactive = no such curve, though single readings can be large or run the other way. Only a selection was taken, and actives are over-represented in it overall.

This is an account of results in PubChem BioAssay AID651768 (National Center for Advancing Translational Sciences (NCATS), 2012).
Potency is read from the fitted curve at half-maximal effect.

Sequence of Bifunctional 3'-5' exonuclease/ATP-dependent helicase WRN (Homo sapiens) (Q14191 whole entry, looked up): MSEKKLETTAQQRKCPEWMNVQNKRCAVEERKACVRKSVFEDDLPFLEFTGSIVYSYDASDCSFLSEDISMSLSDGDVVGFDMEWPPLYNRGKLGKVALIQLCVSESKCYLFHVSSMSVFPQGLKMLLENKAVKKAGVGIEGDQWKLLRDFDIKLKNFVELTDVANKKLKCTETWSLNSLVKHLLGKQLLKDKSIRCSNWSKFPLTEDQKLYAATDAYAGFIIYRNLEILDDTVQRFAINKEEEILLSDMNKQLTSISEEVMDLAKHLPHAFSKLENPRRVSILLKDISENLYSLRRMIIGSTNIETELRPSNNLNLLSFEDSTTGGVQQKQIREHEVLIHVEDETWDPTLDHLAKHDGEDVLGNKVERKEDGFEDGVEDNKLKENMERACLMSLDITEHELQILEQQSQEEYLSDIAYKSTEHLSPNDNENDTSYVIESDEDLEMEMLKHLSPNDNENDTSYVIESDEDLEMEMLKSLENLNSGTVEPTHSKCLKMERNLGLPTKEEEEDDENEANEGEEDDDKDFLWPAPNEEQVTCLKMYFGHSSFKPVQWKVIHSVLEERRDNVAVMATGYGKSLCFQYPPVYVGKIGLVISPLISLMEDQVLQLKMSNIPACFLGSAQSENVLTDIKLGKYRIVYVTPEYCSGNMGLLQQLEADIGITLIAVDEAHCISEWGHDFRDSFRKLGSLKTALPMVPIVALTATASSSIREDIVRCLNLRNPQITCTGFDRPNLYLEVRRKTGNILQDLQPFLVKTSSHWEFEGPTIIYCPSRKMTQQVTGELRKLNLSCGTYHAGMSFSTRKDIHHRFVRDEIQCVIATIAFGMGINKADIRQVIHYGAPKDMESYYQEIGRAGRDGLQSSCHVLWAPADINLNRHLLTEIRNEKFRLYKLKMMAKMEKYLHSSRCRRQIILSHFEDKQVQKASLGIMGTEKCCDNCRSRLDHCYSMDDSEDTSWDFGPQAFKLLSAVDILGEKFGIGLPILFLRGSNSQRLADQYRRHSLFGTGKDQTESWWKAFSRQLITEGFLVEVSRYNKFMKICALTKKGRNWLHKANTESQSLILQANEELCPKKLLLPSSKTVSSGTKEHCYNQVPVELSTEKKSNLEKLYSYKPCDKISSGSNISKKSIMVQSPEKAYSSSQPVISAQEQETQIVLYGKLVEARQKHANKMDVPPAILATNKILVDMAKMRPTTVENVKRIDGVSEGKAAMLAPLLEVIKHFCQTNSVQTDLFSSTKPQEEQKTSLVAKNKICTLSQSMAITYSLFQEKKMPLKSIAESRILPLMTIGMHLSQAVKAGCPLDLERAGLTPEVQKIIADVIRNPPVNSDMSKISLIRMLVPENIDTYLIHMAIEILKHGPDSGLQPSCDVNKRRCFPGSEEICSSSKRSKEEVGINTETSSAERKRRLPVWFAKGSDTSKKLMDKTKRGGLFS

The target of the assay is Bifunctional 3'-5' exonuclease/ATP-dependent helicase WRN (Homo sapiens) (UniProt Q14191). The assay can be described thus: qHTS for Inhibitors of WRN Helicase. Also: nearly all actives have a fitted effect of over 55% in size. As to conditions: WRN helicase unwinding, fluorescent forked duplex, kinetic; series mostly up to 114 µM. From the text:
Inhibition of DNA repair is proposed as a strategy for combating cancer. Synthetic lethality is an approach that exploits preexisting DNA repair deficiencies in certain tumors to develop inhibitors of DNA repair pathways that compensate for the tumor-associated DNA repair deficiency. Because helicases play critical roles in the DNA damage response and in DNA repair, particularly in actively dividing and replicating cells, characterization of synthetic lethal relationships of DNA helicases may be of value in developing improved anticancer treatment strategies; moreover, small molecules that specifically target a given DNA helicase may be useful for understanding its role in cellular nucleic acid metabolism. The goal of this project is to identify small molecule, non-covalent chemical inhibitors of the Werner syndrome (WS) helicase (WRN), which plays an important role in cell proliferation, the replication stress response, and DNA repair. […] The WRN gene product that is defective in the chromosomal instability disorder has DNA helicase and exonuclease activities and interacts with a number of nuclear proteins to maintain genomic stability. We will employ an optimized high-throughput screening assay that utilizes a fluorescence intensity modulation scheme with a fluorophore and quencher positioned near one another within a duplex deoxyoligonucleotide that contains a single forked structure. After a high-throughput screen of the ~350,000-member Molecular Libraries Small Molecule Repository (MLSMR) collection, followed by data analysis and hit selection, a panel of confirmatory, as well as secondary and ternary, assays will be employed to identify high-confidence WRN inhibitors. Structure-activity relationships will be investigated for the top candidate inhibitor series through medchem expansion. These are the results of the primary screening campaign against the MLSMR. NIH Chemical Genomics Center [NCGC] NIH Molecular Libraries Probe Centers Network [MLPCN] MLPCN Grant: MH096530 Assay Submitter (PI): Robert Brosh, National Institute of Aging
Three muL of reagents (buffer in columns 3 and 4 as negative controls; WRN at 20 nM final concentration in columns 1 and 2 as positive controls; columns 5-48 as test reactions) will be dispensed into a 1536-well Greiner black plate via solenoid-valve based nanoliter dispensers. Compounds (23 nL each in columns 5-48) and control (23 nL each in column 2 as dose-response) will be transferred via a Kalypsys pintool equipped with a 1536-pin array. Plates will be incubated for 15 min at room temperature, and then 1 µL of substrate (100 nM forked duplex oligonucleotide and 2 mM ATP final concentrations) will be added to start reaction, and plate will be transferred into a ViewLux high-throughput CCD imager where reaction progress is measured in kinetic mode using standard red-fluorescence optics (excitation filter 525 nm, emission filter 598 nm).
`Cc1ccc(C2(c3ccc(C)cc3)NC(=O)N(Cc3c(C)noc3C)C2=O)cc1`: the Potency entry is “inactive”.

In the case of `O=C(Nc1ccccc1Cl)c1ccccc1S(=O)(=O)c1ccccc1[N+](=O)[O-]`, the Potency entry is “inactive”.

With `O=S(=O)(O)c1cc2onnc2c2ccccc12`, the Potency was 56.2 µM (active).

Turning to `COc1ccc2ccn(C)c2c1`, the Potency result was “inactive”.

Turning to `CCC1OC(C2CC2)CC2=C1C(=O)OC(C)(C)O2` (stereo not given), the Potency result was “inactive”.

Turning to `Cc1nc2ccc(S(=O)(=O)NCC(=O)O)cc2s1`, the Potency result is “inactive”.

Regarding `CCOC(=O)c1cc(-c2ccc(F)cc2)n(CC(=O)NCc2ccccn2)c1C`, the Potency result is “inactive”.

`Cc1cc(C)nc(S/C=C/C(=O)c2ccccc2)n1`: the Potency result is “inactive”.

Turning to `CCCC(NCC(=O)Nc1ccccc1C(=O)NC1CC1)c1ccccc1` (stereo not given), the Potency entry is “inactive”.

Take `C[C@H]1CN([C@@H](C)CO)C(=O)c2cc(-c3ccccc3F)cnc2O[C@H]1CN(C)C(=O)C1CCOCC1`: the Potency result is “inactive”.

On to `CC(C)NC(=S)Nc1cccc2cnccc12`, for which the Potency entry is “inactive”.

As to `CSc1nc(-c2ccco2)nn1C(=O)c1ccccc1Cl`, the Potency entry is “inactive”.

With `O=C(NCCc1ccco1)c1nn(Cc2ccccc2)c(=O)c2ccccc12`, the Potency result was “inactive”.

Consider `CCCCN1C(=O)/C(=C(/C#N)C(N)=O)c2ccccc21`, for which the Potency entry was “inactive”.

Consider `COc1cccc(/C=N/NC(=O)c2[nH]nc3c2CCc2ccccc2-3)c1O`, for which the Potency is 25.1 µM (active).

With `COCCNC(=O)CSc1nc(N)c(NC(=O)c2ccco2)c(=O)[nH]1`, the Potency entry is “inactive”.

For the compound `CCOC(=O)c1c(NC(=O)CSc2nnc(CN3CCOCC3)n2C)sc2c1CCCC2`, the Potency result was “inactive”.

Take `O=C(N/N=C/c1ccco1)c1ccc(NC(=O)C2CC2)cc1`: the Potency result is “inactive”.

Consider `O=C(Nc1ccc(OC(F)(F)F)cc1)c1ccc2c(c1)no[n+]2[O-]`, for which the Potency entry was “inactive”.

Take `CC(C)C1N=C2c3ccccc3N=C(SCC(=O)c3ccc(O)c(O)c3)N2C1=O` (stereo not given): the Potency is 17.8 µM (active).

Take `COc1ccccc1C(CNC(=O)c1cccc(NS(=O)(=O)c2ccc(Br)cc2)c1)N(C)C` (stereo not given): the Potency entry was “inactive”.

For `N#Cc1c(C(F)(F)F)cc(-c2cccs2)nc1N1CCCCC1`, the Potency entry is “inactive”.

Consider `CCN(CC)CCOc1ccc2c(c1)C(=NNC(=O)c1ccccn1)c1cc(OCCN(CC)CC)ccc1-2`, for which the Potency was 35.5 µM (active).

Turning to `COc1c(O)cc2oc(-c3ccc(O)c(O)c3)cc(=O)c2c1O`, the Potency is 25.1 µM (active).

As to `O=C(Cc1ccc([N+](=O)[O-])cc1)N/N=C/c1ccco1`, the Potency result was “inactive”.

On to `C[C@H]1CN([C@@H](C)CO)C(=O)CCCn2nncc2CO[C@@H]1CN(C)S(=O)(=O)c1cccc(C#N)c1`, for which the Potency result was “inactive”.

Regarding `N#Cc1c(-c2cccs2)nc(SCC(=O)c2ccc(Br)cc2)[nH]c1=O`, the Potency is 50.1 µM (active).

In the case of `c1ccc(-n2cccc2)c(N2CCCCC2)c1`, the Potency result was “inactive”.

With `Cc1nnc(SCC(=O)Nc2ncc3c(n2)CC(C)(C)CC3=O)s1`, the Potency result was “inactive”.

On to `CCc1nnc(NC(=O)c2ccco2)s1`, for which the Potency result was “inactive”.

On to `CSc1nnc(C2CCCN(CC(=O)Nc3ccccc3N3CCOCC3)C2)n1C(C)C` (stereo not given), for which the Potency entry is “inactive”.

Regarding `O=C(CSC1=Nc2ccccc2C2=NC(c3ccccc3)C(=O)N12)NCC1CCCO1` (stereo not given), the Potency entry is “inactive”.

`NCCN1CCN2C(=O)CN(C(=O)c3ccccc3)CC12` (stereo not given): the Potency entry was “inactive”.

Take `CC12CCC(C(=O)N(CCC#N)CCC#N)(CC1=O)C2(C)C` (stereo not given): the Potency entry is “inactive”.

As for `O=c1/c(=C/c2ccc(CNS(=O)(=O)c3ccccc3)o2)sc2n1CCN=2`, the Potency result is “inactive”.

Consider `Cc1[nH]c2ccccc2c1C(=O)c1cc([C@H](NC(=O)OC(C)(C)C)C(C)C)sc1N`, for which the Potency entry was “inactive”.

Turning to `C/C=C(/C)C(=O)Nc1cccc(C2=NOC3(C2)C[C@@H](C(N)=O)N(C(=O)C2(C)CC2)C3)c1` (stereo not given in full), the Potency entry was “inactive”.

Turning to `CCC(CC)NC(=O)CSc1nnc(-c2c[nH]c3ccccc23)o1`, the Potency result is “inactive”.

As for `CCOC(=O)[C@]12CCCC=C1N(CCC1=CCCCC1)C(=O)[C@H](CC(=O)NCCCCc1ccccc1)C2`, the Potency entry is “inactive”.

As for `O=C(Nc1cccc([N+](=O)[O-])c1)N1CCc2ccccc2C1`, the Potency result was “inactive”.

With `Cc1ccnc(SC2CC(=O)N(c3ccccc3)C2=O)n1` (stereo not given), the Potency entry is “inactive”.

`N#Cc1ccc(OCC(=O)NC(=O)NC2CCS(=O)(=O)C2)cc1` (stereo not given): the Potency entry is “inactive”.

For the compound `CCOP1(=O)C=C(C(C)(C)C)OC1c1ccc(F)cc1` (stereo not given), the Potency result is “inactive”.

Take `Cc1ccc(S(=O)(=O)N2CCC(=O)N([C@H](COCc3ccccc3)Cc3ccccc3)CC2)cc1`: the Potency result is “inactive”.

Take `CC1=CC2=NC(=O)CC(C)(C(=O)N(CC(=O)NC(C)(C)C)Cc3ccccc3)N2C=C1` (stereo not given): the Potency result was “inactive”.

For the compound `COc1ccc(S(=O)(=O)N2CCC(C(=O)OCC(=O)c3ccccc3)CC2)cc1[N+](=O)[O-]`, the Potency entry was “inactive”.

For the compound `Cc1cc2nc3n(c2cc1C)CC1CC(C(=O)NCCC(C)C)N(C)C31` (stereo not given), the Potency result was “inactive”.

For the compound `CC(C)c1ccc2c(c1)c(SC(C)(C)C)c(CC(C)(C)C(=O)O)n2Cc1ccc(Cl)cc1`, the Potency is 50.1 µM (active).

In the case of `c1ccc(Cc2c(-c3ccco3)nc3c4ccccc4ccn23)cc1`, the Potency result is “inactive”.

Take `CC1CCCN(C(=O)c2ccc3c(c2)C(=O)N(CCC2=CCCCC2)C3=O)C1` (stereo not given): the Potency result was “inactive”.

Take `CN(C)c1nc(Nc2ccc(Cl)c(Cl)c2)nc(N(C)C)n1`: the Potency was 79.4 µM (active).

Consider `O=C(CSC(=S)N1CCOCC1)c1cc(Br)cc(Br)c1O`, for which the Potency was 56.2 µM (active).

For `CCc1ccccc1NC(=O)CN(c1ccc(OC)cc1OC)S(=O)(=O)c1ccccc1[N+](=O)[O-]`, the Potency entry was “inactive”.

In the case of `O=C(N/N=C/c1sc(N2CCCCC2)nc1-c1cccs1)c1cccnc1`, the Potency entry was “inactive”.

Regarding `COc1cc(OC)c(NC(=O)C2CCCN2C(=O)OCc2ccccc2)cc1Cl` (stereo not given), the Potency result was “inactive”.

For `CC(=O)Nc1cccc(-c2cc3nc(NCc4cccnc4)n(C)c(=O)c3s2)c1`, the Potency entry was “inactive”.

In the case of `COc1ccc(C)cc1NC(=O)CN(C)S(=O)(=O)c1ccc2c(c1)n(C)c(=O)c(=O)n2C`, the Potency result is “inactive”.

For the compound `O=c1[nH]c2ccccc2n2c(-c3ccccc3)nnc12`, the Potency was 20 µM (active).

As to `OC(c1ccccc1)(c1ccccc1)C1CCN(CCCOc2ccccc2)CC1`, the Potency entry is “inactive”.

Consider `C[C@@H]1CN([C@H](C)CO)C(=O)CCCn2cc(nn2)CO[C@H]1CN(C)S(=O)(=O)c1ccc(Oc2ccccc2)nc1`, for which the Potency entry was “inactive”.

Take `Cc1cccc(C)c1-n1nnnc1C1(C)CCC(=O)N1CCOc1ccccc1` (stereo not given): the Potency result is “inactive”.

On to `CC(=O)N(C1=C(Cl)C(=O)c2ccccc2C1=O)c1ccc(C(=O)O)cc1`, for which the Potency was 35.5 µM (active).

Take `COC(=O)[C@@]12C[C@@H](CC(=O)N3CCC(c4ccccc4)CC3)C(=O)N(Cc3ccccc3)C1=CCC(C)(C)C2`: the Potency result was “inactive”.

For the compound `CCc1ccc2nc3sc(C(=O)Nc4nnc(CC)s4)c(N)c3cc2c1`, the Potency was 22.4 µM (active).

Take `CC1=NN(c2ccc(Cl)c(C(=O)O)c2)C(=O)/C1=C/c1ccc(-c2ccccc2[N+](=O)[O-])o1`: the Potency was 44.7 µM (active).
